# Unmarked numbers belong to inactive results. For some of these results: Potency and affinity values are given separately. The source made the active and inactive calls.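 The calls were made as follows, unless noted: active = thallium flux through the channel raised or lowered by more than 3 SD from vehicle-only wells, actives on both sides; inactive = the rest.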
# Columns and labels:
# [1] = antimalarial activity against Dd2 strain (AID 2302;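 active = growth inhibition above 50% at the single 2 µM test dose, taken to imply half-maximal potency below 2 µM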;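 also: 0% = DMSO untreated growth and 100% = chloroquine plus artemisinin killed control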); settings: P. falciparum Dd2 in RBCs, LDH growth readout, 72 h; at 2 µM; active compounds read high
# [2] = HepG2 cytotoxicity, primary screen, cytotoxicity control for P. falciparum antimalarial project, cell-based, ATP luminescence (AID 2303;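 active = inhibition above 50%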;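 also: 0% = DMSO wells and 100% = digitonin-killed cells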); settings: HepG2 viability, 24-48 h, at 10 µM, active compounds read high
# [3] = target: L-lactate dehydrogenase (Plasmodium falciparum (isolate CDC / Honduras)) (UniProt Q27743); assay: PfLDH activity inhibition – cell lysate, 3D7 strain, counter-screen for P. falciparum growth inhibition project (AID 2304; call rule not given here;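 also: 0% = vehicle and 100% = reference inhibitor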); settings: P. falciparum 3D7 crude extract, LDH APAD/NBT absorbance; at 2 µM; active compounds read high
# L-lactate dehydrogenase (Plasmodium falciparum (isolate CDC / Honduras)), sequence (Q27743 whole entry, looked up): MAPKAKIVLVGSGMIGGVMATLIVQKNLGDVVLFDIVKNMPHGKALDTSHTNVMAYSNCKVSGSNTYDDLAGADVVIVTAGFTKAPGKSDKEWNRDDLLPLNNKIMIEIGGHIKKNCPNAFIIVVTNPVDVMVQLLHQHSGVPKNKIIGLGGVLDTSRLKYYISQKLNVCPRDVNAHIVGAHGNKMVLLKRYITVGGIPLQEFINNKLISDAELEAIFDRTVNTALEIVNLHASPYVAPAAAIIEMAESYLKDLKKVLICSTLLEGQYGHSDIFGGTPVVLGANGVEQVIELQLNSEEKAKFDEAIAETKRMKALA
# [4] = inhibition of 3D7 malaria parasite growth – strain 3D7 (AID 2306; call rule not given here;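 also: 0% = DMSO wells and 100% = chloroquine plus artemisinin control wells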); settings: P. falciparum 3D7 erythrocytic growth, LDH absorbance, 72 h; at 2 µM; active compounds read high
# [5] = target: Plasmodium falciparum protein kinase 6 (PK6, PF3D7_1337100) (UniProt Q8IDW1); assay: PfPK6 kinase inhibitors, biochemical, TCAMS library (AID 1159586; call rule not given here); settings: recombinant PfPK6, Kinase-Glo ATP depletion luminescence
# Plasmodium falciparum protein kinase 6 (PK6, PF3D7_1337100), sequence (Q8IDW1 1-305): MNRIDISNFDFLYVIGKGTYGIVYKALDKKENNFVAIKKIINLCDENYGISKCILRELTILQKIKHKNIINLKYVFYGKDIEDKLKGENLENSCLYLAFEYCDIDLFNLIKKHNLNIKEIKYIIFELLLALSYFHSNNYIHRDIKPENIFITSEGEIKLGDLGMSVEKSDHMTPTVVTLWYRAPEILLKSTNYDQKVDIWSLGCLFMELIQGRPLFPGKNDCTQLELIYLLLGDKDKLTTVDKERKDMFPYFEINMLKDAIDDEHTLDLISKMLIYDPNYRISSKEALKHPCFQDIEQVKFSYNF
# [6] = target: Protein kinase 7 (PK7), Plasmodium falciparum 3D7 (PF3D7_0213400) (UniProt Q7YTF7); assay: inhibition of Plasmodium PK7 catalytic activity – biochemical, TCAMS antimalarial set, Kinase-Glo luminescence (AID 1159587; call rule not given here); settings: recombinant PfPK7, Kinase-Glo ATP depletion luminescence
# Protein kinase 7 (PK7), Plasmodium falciparum 3D7 (PF3D7_0213400), sequence (Q7YTF7 1-343): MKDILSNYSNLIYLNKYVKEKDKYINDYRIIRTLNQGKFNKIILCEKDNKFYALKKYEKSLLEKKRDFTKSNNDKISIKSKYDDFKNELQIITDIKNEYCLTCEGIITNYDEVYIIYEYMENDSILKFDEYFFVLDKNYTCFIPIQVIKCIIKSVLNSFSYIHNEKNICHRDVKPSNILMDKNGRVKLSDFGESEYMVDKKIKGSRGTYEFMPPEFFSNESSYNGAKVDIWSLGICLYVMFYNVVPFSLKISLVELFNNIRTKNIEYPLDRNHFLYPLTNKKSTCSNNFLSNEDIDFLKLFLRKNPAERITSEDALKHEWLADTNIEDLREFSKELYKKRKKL
# [7] = target: Calcium-dependent protein kinase 4 (Plasmodium falciparum (isolate 3D7)) (UniProt Q8IBS5); assay: PfCDPK4 kinase inhibitors, biochemical, TCAMS library (AID 1159588; cut-off not given, nearly all actives have IC50 up to about 0.91 µM); settings: recombinant PfCDPK4, Kinase-Glo ATP depletion luminescence
# Calcium-dependent protein kinase 4 (Plasmodium falciparum (isolate 3D7)), sequence (Q8IBS5 whole entry, looked up): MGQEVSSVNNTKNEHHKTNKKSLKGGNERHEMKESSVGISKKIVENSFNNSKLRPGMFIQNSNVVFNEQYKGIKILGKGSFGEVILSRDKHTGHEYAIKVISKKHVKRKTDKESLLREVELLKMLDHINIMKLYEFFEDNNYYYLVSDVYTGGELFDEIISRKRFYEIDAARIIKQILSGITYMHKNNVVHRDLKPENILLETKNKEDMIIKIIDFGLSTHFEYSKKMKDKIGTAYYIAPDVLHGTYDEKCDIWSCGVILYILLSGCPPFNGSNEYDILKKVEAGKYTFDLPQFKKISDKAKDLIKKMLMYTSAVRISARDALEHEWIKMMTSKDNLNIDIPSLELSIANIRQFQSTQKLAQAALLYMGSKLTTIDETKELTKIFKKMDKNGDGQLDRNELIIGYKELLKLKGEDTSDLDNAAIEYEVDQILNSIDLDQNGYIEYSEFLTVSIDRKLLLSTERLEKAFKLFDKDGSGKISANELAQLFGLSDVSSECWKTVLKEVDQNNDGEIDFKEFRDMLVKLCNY
# [8] = tested on: F380Y; assay: modulators of BK channel variants, profiling panel, selectivity assay, cell-based, U2OS BacMam, thallium flux, beta subunits (AID 1259406); settings: at 30 µM;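 also: initial slope of Thallos dye fluorescence rise after thallium is added; log ratio against the mean of 0.3% DMSO vehicle wells on the same plate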
# [9] = tested on: F380Y/beta1; assay: as above; settings: at 30 µM
# [10] = tested on: F380Y/beta2Delta; assay: as above; settings: at 30 µM
# [11] = tested on: F380Y/beta4; assay: as above; settings: at 30 µM
# [12] = target: Calcium-activated potassium channel subunit alpha-1 (Homo sapiens) + Leucine-rich repeat-containing protein 26 (Homo sapiens) (UniProt Q12791+Q2I0M4); assay: as above; settings: F380Y/Slo1WT/gamma1, at 30 µM
# Calcium-activated potassium channel subunit alpha-1 (Homo sapiens) + Leucine-rich repeat-containing protein 26 (Homo sapiens), sequence (Q2I0M4 whole entry, looked up, one chain of several): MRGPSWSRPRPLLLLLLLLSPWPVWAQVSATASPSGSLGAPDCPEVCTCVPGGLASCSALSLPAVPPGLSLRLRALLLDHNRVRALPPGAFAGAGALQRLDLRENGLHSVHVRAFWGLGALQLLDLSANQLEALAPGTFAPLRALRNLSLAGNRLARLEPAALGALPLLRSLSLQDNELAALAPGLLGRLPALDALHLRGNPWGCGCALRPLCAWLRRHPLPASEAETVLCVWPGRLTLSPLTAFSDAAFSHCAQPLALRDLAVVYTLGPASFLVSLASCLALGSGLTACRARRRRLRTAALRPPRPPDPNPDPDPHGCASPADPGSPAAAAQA
# [13] = tested on: R275C; assay: as above; settings: at 30 µM
# [14] = tested on: R275C/beta1; assay: as above; settings: at 30 µM
# [15] = tested on: R275C/beta2Delta; assay: as above; settings: at 30 µM
# [16] = tested on: R275C/beta4; assay: as above; settings: at 30 µM
# [17] = tested on: R275C/Slo1WT/beta2; assay: as above; settings: at 30 µM
smiles,measurement,setting,value
O=C(Nc1c(F)cccc1F)c1cccc(-c2nn3ccccc3c2-c2ccnc(Nc3cccc(-c4cnco4)c3)n2)c1,growth inhibition,[1],94% (active)
same,inhibition,[2],96% (active)
same,inhibition,[3],-6%
same,growth inhibition,[4],95% (active)
same,outcome,[5],inactive
same,outcome,[6],inactive
O=S1(=O)NCc2ccc(Nc3nccc(Nc4ccc5c(cnn5Cc5ccccc5)c4)n3)cc21,growth inhibition,[1],33%
same,inhibition,[2],-8%
same,inhibition,[3],-1%
same,growth inhibition,[4],94% (active)
same,outcome,[6],inactive
same,outcome,[7],inactive
CN(C)Cc1cccc(-c2cc3c(-c4cnn(C)c4)c(Cl)cnc3[nH]2)c1,growth inhibition,[1],21%
same,inhibition,[2],75% (active)
same,inhibition,[3],-5%
same,growth inhibition,[4],96% (active)
same,outcome,[6],inactive
same,outcome,[7],inactive
CNC(=O)c1ccccc1Nc1nc(Nc2ccc(N3CCN(C)CC3)nc2)ncc1C,growth inhibition,[1],50% (active)
same,inhibition,[2],75% (active)
same,inhibition,[3],4%
same,growth inhibition,[4],92% (active)
same,outcome,[6],inactive
same,outcome,[7],inactive
CCn1c(-c2nonc2N)nc2c(-c3cccc(NC(=O)Nc4ccccc4OC)c3)ncc(OCCCN)c21,growth inhibition,[1],58% (active)
same,inhibition,[2],84% (active)
same,inhibition,[3],-2%
same,growth inhibition,[4],92% (active)
same,outcome,[5],inactive
same,outcome,[6],inactive
O=C(Nc1cccc(-c2nn3ccccc3c2-c2ccnc(Nc3ccc(C(=O)N4CCOCC4)cc3)n2)c1)c1c(F)cccc1F,growth inhibition,[1],97% (active)
same,inhibition,[2],72% (active)
same,inhibition,[3],4%
same,growth inhibition,[4],99% (active)
same,outcome,[5],inactive
same,outcome,[6],inactive
COc1ccc(Nc2ncc3c(-c4cccc(NC(=O)Cc5ccc(O)cc5)c4)c[nH]c3n2)cc1OC,growth inhibition,[1],99% (active)
same,inhibition,[2],48%
same,inhibition,[3],-2%
same,growth inhibition,[4],102% (active)
same,outcome,[6],inactive
same,outcome,[7],inactive
CCn1c(-c2nonc2N)nc2c(-c3cccc(NC(=O)Nc4ccc5c(c4)CCC5)c3)ncc(OCCCN)c21,growth inhibition,[1],94% (active)
same,inhibition,[2],26%
same,inhibition,[3],-2%
same,growth inhibition,[4],99% (active)
same,outcome,[5],inactive
same,outcome,[6],inactive
O=C(O)CCSc1ccc2ccccc2c1,log fold change Tl+ flux,[8],-0.00784
same,log fold change Tl+ flux,[9],0.0347
same,log fold change Tl+ flux,[10],-0.0447
same,log fold change Tl+ flux,[11],0.0271
same,log fold change Tl+ flux,[12],-0.000304
same,log fold change Tl+ flux,[13],0.0461
same,log fold change Tl+ flux,[14],0.0425
same,log fold change Tl+ flux,[15],-0.00975
same,log fold change Tl+ flux,[16],-0.0121
same,log fold change Tl+ flux,[17],0.000781
CSc1nc(N)nc(-c2cccs2)n1,log fold change Tl+ flux,[8],0.02
same,log fold change Tl+ flux,[9],0.0489
same,log fold change Tl+ flux,[10],0.0165
same,log fold change Tl+ flux,[11],0.0265
same,log fold change Tl+ flux,[12],0.0393
same,log fold change Tl+ flux,[13],-0.0182
same,log fold change Tl+ flux,[14],0.00143
same,log fold change Tl+ flux,[15],0.042
same,log fold change Tl+ flux,[16],0.0144
same,log fold change Tl+ flux,[17],0.0475
O=C(NNc1c(Cl)cccc1Cl)c1csc(Cc2c(Cl)cccc2Cl)n1,log fold change Tl+ flux,[8],0.031
same,log fold change Tl+ flux,[9],-0.0231
same,log fold change Tl+ flux,[10],0.0346
same,log fold change Tl+ flux,[11],-0.048
same,log fold change Tl+ flux,[12],-0.0234
same,log fold change Tl+ flux,[13],0.0148
same,log fold change Tl+ flux,[14],-0.0344
same,log fold change Tl+ flux,[15],0.00139
same,log fold change Tl+ flux,[16],-0.00534
same,log fold change Tl+ flux,[17],0.0322
CNC(=O)c1ccccc1Nc1nc(Nc2ccc(CCN3CCN(C)CC3)cc2)ncc1Cl,growth inhibition,[1],98% (active)
same,inhibition,[2],76% (active)
same,inhibition,[3],5%
same,growth inhibition,[4],97% (active)
same,outcome,[6],inactive
CNC(=O)c1ccccc1Nc1nc(Nc2ccc(N3CCOCC3)cc2)ncc1Cl,growth inhibition,[1],97% (active)
same,inhibition,[2],75% (active)
same,inhibition,[3],-3%
same,growth inhibition,[4],97% (active)
same,outcome,[6],inactive
same,outcome,[7],inactive
Cc1cc(S(=O)(=O)c2ccc(Cl)cc2)sc1C(=O)NCC(O)c1ccccc1 (stereo not given),log fold change Tl+ flux,[8],0.0511
same,log fold change Tl+ flux,[9],0.0134
same,log fold change Tl+ flux,[10],0.000794
same,log fold change Tl+ flux,[11],0.0168
same,log fold change Tl+ flux,[12],-0.0326
same,log fold change Tl+ flux,[13],-0.0286
same,log fold change Tl+ flux,[14],0.095
same,log fold change Tl+ flux,[15],0.0132
same,log fold change Tl+ flux,[16],0.0561
same,log fold change Tl+ flux,[17],-0.00987
Cc1cc(Nc2ncc(Cl)c(Nc3ccccc3C(N)=O)n2)n[nH]1,growth inhibition,[1],96% (active)
same,inhibition,[2],70% (active)
same,inhibition,[3],-1%
same,growth inhibition,[4],98% (active)
same,outcome,[6],inactive
same,outcome,[7],inactive
CS(=O)(=O)Cc1ccc(Nc2nccc(-c3c(-c4cccc(NC(=O)c5c(F)cccc5F)c4)nn4ccccc34)n2)cc1,growth inhibition,[1],75% (active)
same,inhibition,[2],78% (active)
same,inhibition,[3],0%
same,growth inhibition,[4],99% (active)
same,outcome,[6],inactive
Cc1nn(C)c2ncc(C(N)=O)c(Oc3ccc(Cl)cc3)c12,log fold change Tl+ flux,[8],-0.00628
same,log fold change Tl+ flux,[9],-0.0132
same,log fold change Tl+ flux,[10],0.0115
same,log fold change Tl+ flux,[11],0.049
same,log fold change Tl+ flux,[12],0.0214
same,log fold change Tl+ flux,[13],-0.017
same,log fold change Tl+ flux,[14],0.00427
same,log fold change Tl+ flux,[15],0.0253
same,log fold change Tl+ flux,[16],-0.0279
same,log fold change Tl+ flux,[17],-0.0474
Cc1ccccc1S(=O)(=O)NCc1ccc(N2CCN(C)CC2)cc1,log fold change Tl+ flux,[8],-0.0156
same,log fold change Tl+ flux,[9],-0.00969
same,log fold change Tl+ flux,[10],0.0214
same,log fold change Tl+ flux,[11],0.0231
same,log fold change Tl+ flux,[12],0.0153
same,log fold change Tl+ flux,[13],-0.00175
same,log fold change Tl+ flux,[14],0.0272
same,log fold change Tl+ flux,[15],0.0013
same,log fold change Tl+ flux,[16],0.0244
same,log fold change Tl+ flux,[17],-0.0187
